HEK cytotox: Cytotoxic Profiling in HEK 293 Cell Line of Diverse Libraries Using Quantitative High-Throughput Screening; HEK 293 viability, ATP luminescence (CellTiter-Glo), 48-72 h; 94,000 compounds, 6.6% hits; Potency, µM (doses to about 115 µM), without a hit: at the top dose activity change, negative = cytotoxicity, most hits filed as inhibitors; active = well fitted curve in the direction sought with a large enough effect; inconclusive = small, poorly fitted or top-dose-only effect, or another doubt; inactive = no such curve, though single readings can be large; an effect the other way counts as inactive or inconclusive; also: % is scaled to controls: 0 for no effect and ±100 for the full control effect; nearly all actives have a fitted effect of over 60% in size
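Viability of HEK 293 cells, plated at 250 cells/well, was judged by cellular ATP after compound treatment for 48 or 72 hr. Luminescence was imaged 10 min after CellTiter-Glo addition at room temperature.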
3T3 cytotox: Cytotoxic Profiling in NIH 3T3 Cell Line of Diverse Libraries Using Quantitative High-Throughput Screening; 94,000 compounds, 4.3% hits; AID 1345082, 2018; NIH 3T3 viability, CellTiter-Glo ATP luminescence, 48-72 h; Potency, µM (series often up to 96.7 µM), for the others: top-dose activity change, negative = cytotoxicity, actives largely listed as inhibitors; active = well fitted curve in the direction sought with a large enough effect; inconclusive = small, poorly fitted or top-dose-only effect, or another doubt; inactive = no such curve, though single readings can be large; an effect the other way counts as inactive or inconclusive; also: % is scaled to controls: 0 for no effect and ±100 for the full control effect; nearly all actives have a fitted effect of over 55% in size
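First NIH 3T3 cells are plated at 400 cells/well; next compound is pinned in; then plates incubate 48 or 72 hr at 37 °C; finally CellTiter-Glo is added and luminescence read after 10 min.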
FLuc inh: Firefly luciferase inhibition profiling of diverse chemical library using quantitative high-throughput screening. Potency, µM (series often up to 115 µM), usual class: inhibitors. 76,000 compounds, 2.5% hits. purified P. pyralis luciferase, luminescence, biochemical. AID 1347043, 2019; active = well fitted curve in the direction sought with a large enough effect; inconclusive = small, poorly fitted or top-dose-only effect, or another doubt; inactive = no such curve, though single readings can be large; an effect the other way counts as inactive or inconclusive; also: % is scaled to controls: 0 for no effect and ±100 for the full control effect; nearly all actives have a fitted effect of over 65% in size
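Biochemical qHTS: compound (6-point titration) added to 10uM D-luciferin plus 10uM ATP in Tris acetate pH 7.5 buffer with Mg, Tween-20 and BSA, then purified enzyme at 10nM; light output imaged.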
NPR1 antag: Natriuretic polypeptide receptor (hNpr1) antagonism - Primary qHTS; Atrial natriuretic peptide receptor 1 (Homo sapiens), P16066; HEK293 hNpr1 GloSensor cGMP, ANP-stimulated luminescence; Potency, µM (titrated, usually from 46.3 µM), without a hit: at the top dose activity change, negative = inhibition, usual class: inhibitors; 76,000 compounds, 1.6% hits; AID 1347048, 2019; also: % is scaled to controls: 0 for no effect and ±100 for the full control effect; nearly all actives have a fitted effect of over 60% in size
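HEK293 cells stably expressing human Npr1 and cGMP GloSensor pGS-40F, loaded 2 h with 2% GloSensor reagent, given compound 30 min at room temperature. Luminescence read before and 20 min after 0.1 nM hNppA.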
NPR1 antag cnf: Natriuretic polypeptide receptor (hNpr1) antagonism - Confirmation. shares compounds with NPR1 antag. HEK293 hNpr1 cGMP GloSensor luminescence, ANP-stimulated. Potency, µM (top dose mostly 57.6 µM), inactives show at the top dose activity change, negative = inhibition, actives largely listed as inhibitors. 1,400 compounds, 76% hits. AID 1347044, 2019; also: nearly all actives have a fitted effect of over 70% in size
NPR2 antag: Natriuretic polypeptide receptor (hNpr2) antagonism - Subtype selectivity assay; HEK293 hNpr2 GloSensor cGMP luminescence, CNP-stimulated; AID 1347046, 2019; shares compounds with NPR1 antag; Potency, µM (titrated, usually from 57.6 µM), for inactives: top-dose activity change, negative = inhibition, most hits filed as inhibitors; 1,400 compounds, 67% hits; also: nearly all actives have a fitted effect of over 70% in size
Target sequence (P20594 whole entry, looked up): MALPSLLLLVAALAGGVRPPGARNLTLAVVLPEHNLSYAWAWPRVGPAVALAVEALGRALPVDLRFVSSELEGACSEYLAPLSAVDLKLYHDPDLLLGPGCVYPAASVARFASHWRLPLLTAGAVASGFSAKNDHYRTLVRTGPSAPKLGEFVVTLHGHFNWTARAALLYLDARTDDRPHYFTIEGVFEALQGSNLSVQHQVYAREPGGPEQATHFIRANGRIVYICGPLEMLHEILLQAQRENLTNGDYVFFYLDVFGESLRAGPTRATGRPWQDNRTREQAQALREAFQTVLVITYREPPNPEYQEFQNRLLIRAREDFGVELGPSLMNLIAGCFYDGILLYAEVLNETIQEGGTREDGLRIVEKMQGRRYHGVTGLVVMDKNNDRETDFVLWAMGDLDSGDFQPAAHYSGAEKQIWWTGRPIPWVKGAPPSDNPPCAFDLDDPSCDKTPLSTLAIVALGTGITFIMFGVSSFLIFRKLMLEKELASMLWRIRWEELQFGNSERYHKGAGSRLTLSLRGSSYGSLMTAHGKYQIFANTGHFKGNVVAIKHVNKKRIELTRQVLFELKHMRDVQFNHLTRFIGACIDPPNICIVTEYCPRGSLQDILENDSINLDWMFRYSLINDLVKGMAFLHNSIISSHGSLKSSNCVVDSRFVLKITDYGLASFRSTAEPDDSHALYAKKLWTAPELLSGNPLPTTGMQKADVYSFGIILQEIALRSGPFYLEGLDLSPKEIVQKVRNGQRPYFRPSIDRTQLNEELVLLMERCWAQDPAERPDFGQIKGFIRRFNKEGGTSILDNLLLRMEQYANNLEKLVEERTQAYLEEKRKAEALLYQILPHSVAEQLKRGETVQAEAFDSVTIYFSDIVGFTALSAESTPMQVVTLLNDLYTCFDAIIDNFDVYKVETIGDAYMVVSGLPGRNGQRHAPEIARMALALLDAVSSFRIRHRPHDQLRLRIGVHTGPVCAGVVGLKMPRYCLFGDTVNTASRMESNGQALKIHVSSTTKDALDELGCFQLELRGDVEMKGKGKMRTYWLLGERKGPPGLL
FLuc inh counter: Natriuretic polypeptide receptor (hNpr1) antagonism - Confirmation firefly luciferase (FLuc) inhibition counterscreen. purified FLuc enzyme, luminescence, Km substrate. 1,400 compounds, 0.7% hits. AID 1347047, 2019. Potency, µM (doses to about 57.6 µM), for inactives: at the highest dose activity change, negative = inhibition, actives largely listed as inhibitors. shares compounds with NPR1 antag; active = well fitted curve in the direction sought with a large enough effect; inconclusive = small, poorly fitted or top-dose-only effect, or another doubt; inactive = no such curve, though single readings can be large; an effect the other way counts as inactive or inconclusive; also: 0% is about no effect
GloSensor ctrl: Natriuretic polypeptide receptor (hNpr1) antagonism - Counterscreen GloSensor control cell line. shares compounds with NPR1 antag. HEK293 GloSensor cGMP, SNP-stimulated, luminescence. Potency, µM (doses to about 57.6 µM), for the others: top-dose activity change, negative = inhibition, actives largely listed as inhibitors. 1,400 compounds, 69% hits. AID 1347051, 2019; also: % is scaled to controls: 0 for no effect and ±100 for the full control effect; nearly all actives have a fitted effect of over 70% in size
An asterisk follows results filed as active; [ ] = dose if it differs, or a comment. Hits are enriched below; roughly 11% of the tested compounds scored in any of these assays. Unless noted, calls follow the shape of the full dose curve. Potency is read from the fitted curve at half-maximal effect.

What do the screens show for `CC(C)c1ccc(NC(=O)N[C@H]2CO[C@H]3[C@@H]2OC[C@H]3OC(=O)Nc2ccc(Oc3ccccc3)cc2)cc1`?
HEK cytotox: inconclusive; 3T3 cytotox: inconclusive; FLuc inh: inactive; NPR1 antag: inconclusive; NPR1 antag cnf: 19µM*; NPR2 antag: 19µM*; FLuc inh counter: 0%; GloSensor ctrl: 19µM*

What do the screens show for `CCOC(=O)c1ccc(NC(=O)Cn2c(N3CCC(C)CC3)nc(C)cc2=O)cc1`?
HEK cytotox: inconclusive; 3T3 cytotox: inconclusive; FLuc inh: inactive; NPR1 antag: 14µM*; NPR1 antag cnf: 22µM*; NPR2 antag: 19µM*; FLuc inh counter: 4%; GloSensor ctrl: 22µM*

How did O=C(Nc1ccccc1)c1cnc2c(c1)N(C(=O)Cc1ccc(O)cc1)CCC2 do in these assays?
HEK cytotox: inconclusive; 3T3 cytotox: -17%[138 µM]; FLuc inh: inactive; NPR1 antag: 28µM*; NPR1 antag cnf: 35µM*; NPR2 antag: 35µM*; FLuc inh counter: -3%[86.2 µM]; GloSensor ctrl: 35µM*

Results for COc1ccc2[nH]cc(CCNC(=O)CCC[C@H]3NC[C@@H]4C[C@H]3CN(Cc3ccccc3)C4)c2c1 ?
HEK cytotox: -23%; 3T3 cytotox: -13%; FLuc inh: inactive; NPR1 antag: -3%

What do the screens show for `COc1ccc(C2Cn3nnc(C(=O)N4CCN(C(=O)Cc5ccccc5C)CC4)c3CO2)cc1` (stereo not drawn)?
HEK cytotox: inconclusive; 3T3 cytotox: -13%; FLuc inh: inactive; NPR1 antag: inconclusive; NPR1 antag cnf: 22µM*; NPR2 antag: 22µM*; FLuc inh counter: -2%; GloSensor ctrl: 24µM*

What do the screens show for `O=C(c1cccc(F)c1)N1CCC(N2C(=O)C(O)C23CCCCC3)CC1` (stereo not drawn)?
HEK cytotox: -11%; 3T3 cytotox: -5%; FLuc inh: inactive; NPR1 antag: 4%

What do the screens show for `C=CCNC(=O)[C@@H]1Cc2c[nH]c3cccc(c23)[C@H](CC(C)C)N1`?
HEK cytotox: inconclusive; 3T3 cytotox: inconclusive; FLuc inh: inactive; NPR1 antag: 4%[70.6 µM]

How did O[C@@H]1CC(CNCc2cccc(Cl)c2)(COc2ccccc2)C[C@@H]1O (stereo partly drawn) do in these assays?
HEK cytotox: 100µM*; 3T3 cytotox: inconclusive; FLuc inh: inactive; NPR1 antag: -28%[70.6 µM]; NPR1 antag cnf: inconclusive; NPR2 antag: 31µM*; FLuc inh counter: -7%[86.2 µM]; GloSensor ctrl: -27%[86.2 µM]

Results for COc1ccc(C(=O)NC2CCN(c3cc(-c4ccc(F)cc4)[nH]n3)CC2)c(C)c1 ?
HEK cytotox: inconclusive; 3T3 cytotox: inconclusive; FLuc inh: inactive; NPR1 antag: 0%; NPR1 antag cnf: inconclusive; NPR2 antag: inconclusive; FLuc inh counter: 2%; GloSensor ctrl: -20%

What do the screens show for `CN(Cc1ccc(N2CCCCC2)cc1)C(=O)c1ccc2c(c1)C(O)CCCCCN2C` (stereo not drawn)?
HEK cytotox: 35µM*; 3T3 cytotox: inconclusive; FLuc inh: inactive; NPR1 antag: 14µM*; NPR1 antag cnf: 24µM*; NPR2 antag: 22µM*; FLuc inh counter: 0%; GloSensor ctrl: 27µM*

What do the screens show for `O=C(c1ccc(F)cc1)N1CCC(Cc2nc(-c3ccc(F)cc3)no2)CC1`?
HEK cytotox: inconclusive; 3T3 cytotox: inconclusive; FLuc inh: inactive; NPR1 antag: 1.4µM*; NPR1 antag cnf: 1.7µM*; NPR2 antag: 2.7µM*; FLuc inh counter: -1%; GloSensor ctrl: 1.9µM*

What do the screens show for `COc1ccc(-c2cn3cc(C(=O)NCC4CCCCC4)nc3s2)cc1`?
HEK cytotox: inconclusive; 3T3 cytotox: -31%

Results for CN(Cc1ccncc1)Cc1ccc(-c2ccccc2)cc1 ?
HEK cytotox: 71µM*; 3T3 cytotox: inconclusive; FLuc inh: inactive; NPR1 antag: inconclusive; NPR1 antag cnf: 22µM*; NPR2 antag: 28µM*; FLuc inh counter: -3%[86.2 µM]; GloSensor ctrl: 18µM*

Results for COC(=O)c1cccc(NC(=S)N[C@H]2CO[C@H]3[C@@H]2OC[C@@H]3n2cc(-c3ccccc3)nn2)c1 ?
HEK cytotox: inconclusive; 3T3 cytotox: inconclusive; FLuc inh: inactive; NPR1 antag: 11µM*; NPR1 antag cnf: 12µM*; NPR2 antag: 17µM*; FLuc inh counter: -7%; GloSensor ctrl: 12µM*

What do the screens show for `Cc1nn(-c2ccccc2)c2c1C(C(C)C)N(C1CCN(C(=O)C3CC3)CC1)C2=O` (stereo not drawn)?
HEK cytotox: -19%; 3T3 cytotox: -28%

What do the screens show for `COc1ccccc1CN1CCc2nc(C(=O)Nc3ccc(Cl)cc3)oc2CC1`?
HEK cytotox: 28µM*; 3T3 cytotox: 50µM*; FLuc inh: inactive; NPR1 antag: 13µM*; NPR1 antag cnf: 14µM*; NPR2 antag: 18µM*; FLuc inh counter: 0%[86.2 µM]; GloSensor ctrl: 13µM*

What do the screens show for `O=C(CCC1CCCC1)N1CCC2(CC1)CC(N(C(=O)c1ccccc1)C1CC1)CCO2` (stereo not drawn)?
HEK cytotox: inconclusive; 3T3 cytotox: inconclusive; FLuc inh: inactive; NPR1 antag: inconclusive; NPR1 antag cnf: inconclusive; NPR2 antag: -27%; FLuc inh counter: 0%; GloSensor ctrl: inconclusive

How did CC1=C[C@@H](CN2CCN(c3ncccn3)CC2)[C@H](C(C)C)C[C@H]1Cc1nnc(-c2ccccc2F)o1 do in these assays?
HEK cytotox: 32µM*; 3T3 cytotox: 40µM*; FLuc inh: inactive; NPR1 antag: -21%; NPR1 antag cnf: inconclusive; NPR2 antag: inconclusive; FLuc inh counter: -2%; GloSensor ctrl: 27µM*

What do the screens show for `Cc1nn(C)c2nc(N3C[C@@H]4CCN(C)[C@@H]4C3)sc12`?
HEK cytotox: -26%; 3T3 cytotox: -4%; FLuc inh: inactive; NPR1 antag: 6%
